Measurements taken from PubChem BioAssay AID651820 (National Center for Advancing Translational Sciences (NCATS), 2012).
About 12,000 (3.5%) of roughly 340,000 compounds were called active. Entries that show only a call come without a potency. About 18% were inconclusive and are not listed. Only a selection was taken, and actives are over-represented in it overall. A number with no mark means an inactive call. The call rests on the fitted dose curve; in most records, active means well fitted inhibition curve with a large enough effect; inconclusive means small, poorly fitted or top-dose-only effect, or another doubt; inactive means no such curve, though single readings can be large or run the other way.

experiment: qHTS Assay for Inhibitors of Hepatitis C Virus (HCV); details: Huh7.5.1 HCVcc-Cre infection, luciferase reporter, 44 h; series mostly up to 41.8 µM
Procedure, shortened: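 A cell-based infection assay in which seeded cells (1,000 per well) receive test compound after 4 h, are inoculated with HCVcc-Cre at approximately 0.5 moi, and are incubated 44 h before luminescence detection.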
Potency means the concentration at half of the fitted maximal effect.

| Structure (SMILES) | Potency | activity change, negative = inhibition |
| --- | --- | --- |
| CN(C)CCCNC(=O)c1ccc2[nH]c3ccccc3c2c1 | inactive |  |
| Cc1c(NC(=O)CSc2nnc(-c3cccnc3)n2N)c(=O)n(-c2ccccc2)n1C | inactive |  |
| COc1ccc(C2C3=C(CCCC3=O)N(CC(=O)O)C3=C2C(=O)CCC3)cc1 | inactive |  |
| N#Cc1cc([N+](=O)[O-])ccc1NC(=O)COC(=O)c1cnccn1 | inactive |  |
| O=C(OCCOc1ccccc1F)c1cc(S(=O)(=O)N2CCOCC2)ccc1F | inactive |  |
| CCN(CC(=O)Nc1c(F)cccc1F)C(=O)CN1c2cccc3cccc(c23)S1(=O)=O | inactive |  |
| Cn1c(Nc2cccc(Cl)c2)nc2ccccc21 | inactive |  |
| COc1ccc(CCN2C(=O)C(C)=C(C)C2=O)cc1OC | inactive |  |
| CCOC(=O)C/C(C)=N\Nc1ccc([N+](=O)[O-])cc1[N+](=O)[O-] | inactive |  |
| O=C(NCC1CCCO1)c1cc2c(s1)CCCC2 (stereo not given) | inactive |  |
| Cc1ccc(CNC(=O)c2ccc3c(c2)S(=O)(=O)c2ccccc2C3=O)cc1 | inactive |  |
| CC1C(=O)Nc2ccc(S(=O)(=O)N3CCN(c4ccccc4F)CC3)cc2NC1=O (stereo not given) | inactive |  |
| Oc1c(C(c2ccccn2)N2CCOCC2)ccc2cccnc12 (stereo not given) | 3.55 µM (active) |  |
| C=CCOc1cccc(C2C(C(=O)c3ccc(C)o3)=C(O)C(=O)N2CCCn2ccnc2)c1 (stereo not given) | inactive |  |
| O=C(NNC(=O)C(O)c1ccccc1)NC1CCCCC1 (stereo not given) | inactive |  |
| COC1=CC(=O)OC(c2ccc(OC)cc2)C1 (stereo not given) | inactive |  |
| O=C(N/N=C/c1sc(N2CCCCC2)nc1-c1cccs1)c1cccnc1 | 11.2 µM (active) |  |
| Cc1ccc2nc(-c3cccnc3)c(NC3CCCC3)n2c1 | inactive |  |
| O=C(NNC(=O)c1ccc2ccccc2c1)c1ccc(Cl)cc1 | inactive |  |
| NC(=O)Cc1nc2scc(-c3ccc(Cl)cc3)c2c(=O)[nH]1 | inactive |  |
| O=C(COc1ccccc1Cl)N1N=C(c2cccs2)CC1c1ccco1 (stereo not given) | inactive |  |
| CCC1Nc2ncnc(N3CCN(c4ccccc4)CC3)c2N(Cc2ccc(Cl)cc2)C1=O (stereo not given) | inactive |  |
| COc1ccc(OCCCON2C(=O)c3ccccc3C2=O)cc1 | inactive |  |
| COc1cc(/C=C/C(=O)OCC(=O)NC2CC2)cc(OC)c1OC | inactive |  |
| CSc1ccc(/C=C2\NC(=O)NC2=O)cc1 | inactive |  |
| Cc1ccccc1NC(=O)Cn1c(=O)n(CC2CCCO2)c(=O)c2ccccc21 (stereo not given) | inactive |  |
| Cc1cc(OCCCC(=O)NCCN2C(=O)S/C(=C\c3cccnc3)C2=O)ccc1Cl | 10 µM (active) |  |

| Structure (SMILES) | Potency | activity change, negative = inhibition |
| --- | --- | --- |
| CCN1CCN(C(=O)N(Cc2ccc(Cl)cc2)S(=O)(=O)c2ccc(C)cc2)CC1 | inactive |  |
| O=C(CCN1C(=O)c2ccccc2C1=O)NCCCn1ccnc1 | inactive |  |
| C[C@H](CO)N1C[C@H](C)[C@@H](CN(C)C(=O)Nc2ccc3c(c2)OCO3)Oc2c(cccc2N(C)C)C1=O | inactive |  |
| Cc1ccc(C(=O)CN2C(=O)NC3(CCOc4ccccc43)C2=O)s1 (stereo not given) | inactive |  |
| CN(Cc1ccc(CNC[C@H]2O[C@@H](n3cnc4c(N)ncnc43)[C@H](O)[C@@H]2O)o1)S(C)(=O)=O | inactive |  |
| CN(CC(=O)Nc1ccc(OC(F)(F)F)cc1)C(=O)C1CCC1 | inactive |  |
| CCc1nnc(NC(=O)c2cc(S(=O)(=O)N3CCCCC3)ccc2C)s1 | inactive |  |
| CCOc1cc(C=NNC(=O)CCCC(=O)NN=Cc2ccc(O)c(OCC)c2)ccc1O | inactive |  |
| O=C1NCCn2nc3ccccc3c21 | inactive |  |
| NC(=O)c1ccc(CN2CCC(Cc3ccccc3)CC2)cc1 | 11.2 µM (active) |  |
| COc1ccccc1CCC(=O)NNC(=O)c1ccncc1 | inactive |  |
| Cc1ccc2c(c1)c1ncn(Cc3ccc(F)cc3)c(=O)c1n2C | inactive |  |
| Cc1cccc(C(=O)NCCCN(C)CCCNC(=O)c2cccc(C)c2)c1 | inactive |  |
| Cc1ccc(Nc2nc(N3CCOCC3)nc(N3CCOCC3)n2)cc1Cl | inactive |  |
| O=C(Nc1cc(S(=O)(=O)N2CCCCC2)ccc1Cl)C1COc2ccccc2O1 (stereo not given) | 11.2 µM (active) |  |
| Cc1csc(NC(=O)Nc2ccccc2[N+](=O)[O-])n1 | inactive |  |
| Cc1cccc(N2O[C@H]3C=CC2CCCC3)n1 | 25.1 µM (active) |  |
| N#C/C(=C(/O)Cc1cccc2ccccc12)c1nc2ccccc2s1 | inactive |  |
| COC(=O)[C@]1(Cc2ccccc2)N[C@H](CN(C)S(=O)(=O)c2ccc(F)cc2)[C@@H]2C(=O)N(Cc3ccccc3)C(=O)[C@@H]21 | inactive |  |
| C/C(=N\NC(=O)Cc1ccc(Br)cc1)c1cccnc1 | inactive |  |
| O=C(NC(=S)Nc1ccc(S(=O)(=O)N2CCOCC2)cc1)c1ccccc1[N+](=O)[O-] | inactive |  |
| O=C(c1ccccc1)N1CCN(c2ccc([N+](=O)[O-])c(NCc3ccco3)c2)CC1 | 8.91 µM (active) |  |
| CCOc1cc2[nH]c(=S)n(Cc3ccc(C(=O)N4CCN(C)CC4)cc3)c(=O)c2cc1OCC | 12.6 µM (active) |  |
| Cc1ccc(N2CC(C(=O)Nc3cc(Cl)ccc3-n3cncn3)CC2=O)cc1 (stereo not given) | inactive |  |
| Cc1nc2ccc(NC(=O)C3CCCCC3)cc2s1 | inactive |  |
| CCOc1ccc(S(=O)(=O)N2CCCCC2)cc1NC(=O)CN1CCCC1c1cccs1 (stereo not given) | 4.47 µM (active) |  |
| COc1ccc(S(=O)(=O)N(CC(=O)N/N=C/c2ccccc2C(=O)O)c2ccccc2OC)cc1 | inactive |  |

| Structure (SMILES) | Potency | activity change, negative = inhibition |
| --- | --- | --- |
| COc1cc(/C=N\Nc2nc(-c3cccs3)c(NC(C)=O)s2)ccc1O | inactive |  |
| O=C(OCC(=O)N1CCN(C(=O)c2ccco2)CC1)c1c(Cl)cccc1Cl | inactive |  |
| COC(=O)[C@]1(Cc2ccccc2)N[C@H](CN(C)S(=O)(=O)c2ccc(OC(F)(F)F)cc2)[C@@H]2C(=O)N(Cc3ccccc3)C(=O)[C@@H]21 | 7.08 µM (active) |  |
| Nc1c(-c2ccccc2)nnn1Cc1ccccc1 | inactive |  |
| COc1ccc(-n2nc(C(=O)NCC(=O)N3CCCCCC3)c3ccccc3c2=O)cc1Cl | 11.2 µM (active) |  |
| CC(=O)CC(CC(=O)NC1CCCCC1)c1ccccc1 (stereo not given) | inactive |  |
| O=C(OCCOc1ccccc1Cl)c1cc(S(=O)(=O)N2CCCCC2)ccc1N1CCOCC1 | 2.51 µM (active) |  |
| COc1ccccc1CNC(=O)c1ccc(CS(=O)(=O)c2ccccc2)o1 | inactive |  |
| Cc1cccc(N2CC(C(=O)Nc3ccccc3N3CCCC3)CC2=O)c1C (stereo not given) | inactive |  |
| CC(C)N(Cc1nnc(-c2ccc(Cl)cc2)o1)C(=O)C1=COCCO1 |  | -0.237% [at 8.37 µM] |
| COc1nc(NC2CCCCC2)nc(N2CCCCCC2)n1 | inactive |  |
| CSc1ncccc1C(=O)Nc1ccc2c(c1)OCO2 | inactive |  |
| O=c1c2c(nc3n1CCCCC3)sc1c(O)cccc12 | inactive |  |
| CCOC(=O)/C(=N\Nc1ccccc1[N+](=O)[O-])c1csc(Nc2ccccc2)n1 | 5.01 µM (active) |  |
| CNC(=O)c1cc2c(ccc3ccccc32)oc1=N | inactive |  |
| CC(=O)c1ccc(S(=O)(=O)N2CCN(C(=O)/C=C/c3ccc4ccccc4n3)CC2)cc1 | inactive |  |
| C=CCCC(=O)Nc1nc(C)c(-c2csc(Nc3ccc(Cl)cc3)n2)s1 | 11.2 µM (active) |  |
| COc1ccc2nc(NC(=O)NC3CCCCC3)sc2c1 | inactive |  |
| O=C(OCC(=O)N1CCCCCC1)c1ccc(Br)c(S(=O)(=O)N2CCOCC2)c1 | inactive |  |
| COc1ccc(NC(=O)CCNC(=O)Cn2cnc3sc4c(c3c2=O)CCCC4)cc1OC | inactive |  |
| COc1ccc(C(=O)COC(=O)c2c(C)noc2C)cc1Cl | inactive |  |
| CCn1nc(C(=O)NNC(=O)C2CSC3(C)CCC(=O)N23)c2ccccc2c1=O (stereo not given) | inactive |  |
| CC(C)(CNC(=O)CNC(=O)C1CCCCC1)N1CCOCC1 | inactive |  |
| CC(C)(C)OC(=O)C[C@@H]1C/C=C\C[C@@H](CC(=O)N(CCO)Cc2ccccc2)C(=O)N[C@H](Cc2ccccc2)COC1=O | inactive |  |
| Cc1ccc2nc(C)cc(N/N=C/c3ccc(F)cc3)c2c1 | inactive |  |
| CCn1c(COc2ccccc2)nnc1SCC(=O)Nc1ccc2c(c1)OCCO2 | inactive |  |
| Cc1c(O)c(C)c2c(c1O)C(=O)C[C@@H](c1ccccc1)O2 | inactive |  |

| Structure (SMILES) | Potency | activity change, negative = inhibition |
| --- | --- | --- |
| CCN1CCN(CCNC(=O)c2ccc3c(c2)NC(=O)/C(=C\c2ccc(OC)c(OC)c2)S3)CC1 | 31.6 µM (active) |  |
| Cc1ccc2nc(Nc3ccccc3O)nc(-c3ccccc3)c2c1 | inactive |  |
| COc1ccc(-c2nc3cc(C)ccn3c2NC2CCCCC2)cc1SC1CCCCC1 | 3.55 µM (active) |  |
| O=C1c2ccccc2C(=O)N1CCCCCCN1C(=O)c2ccccc2C1=O | inactive |  |
| CCOC(=O)CSc1nc2c(c(=O)n(C)c(=O)n2C)n1Cc1ccccc1F | inactive |  |
| CCOc1ccccc1C(=O)NCCCn1ccnc1 | inactive |  |
| COc1ccc(CNC(=O)C2(CC3CC(c4ccccc4)=NO3)CCN(C(=O)c3cccc(O)c3)CC2)cc1 (stereo not given) |  | -11.6% [at 8.37 µM] |
| CN(c1ccccc1)S(=O)(=O)c1cccc(NC(=O)Cc2c(F)cccc2Cl)c1 | 8.91 µM (active) |  |
| CCOC(=O)c1ccccc1OC(=O)Oc1ccccc1C(=O)OCC | inactive |  |
| CSCCC(NC(=O)COc1ccccc1)C(=O)N(C)CC(=O)Nc1ccc(C)cc1 (stereo not given) | inactive |  |
| Cc1ccc(NC(=O)COC(=O)C2CC2)cc1S(=O)(=O)N1CCOCC1 | inactive |  |
| Cc1nc(N=C(N)N)nc2c(C)cccc12 | 14.1 µM (active) |  |
| COc1cccc(C=CC(=O)C=CC=Cc2ccccc2)c1 | inactive |  |
| CCCCCCC(=O)Nc1nc(C)c(-c2csc(Nc3cc(Cl)ccc3OC)n2)s1 | inactive |  |
| c1c2c(cc3sc(N4CCCCC4)nc13)OCCO2 | inactive |  |
| Cc1cc(C)c(CN2CCN(C(=O)Cn3ccc(NC(=O)OCc4ccccc4)nc3=O)CC2)c(C)c1 | 4.47 µM (active) |  |
| c1ccc2c(c1)CSc1sccc1C2=C1CCNCC1 | 15.8 µM (active) |  |
| CCn1c(COc2ccc(OC)cc2)nnc1SCC(=O)Nc1cc(OC)ccc1OC | 1.26 µM (active) |  |
| CCCCCCCCn1c2c(c(=N)c3c1CCC3)CCCC2 | 3.98 µM (active) |  |
| Cc1c(C(=O)Nc2cccc(S(=O)(=O)N3CCOCC3)c2)oc2ccccc12 | 14.1 µM (active) |  |
| CN1CCN(c2nc(Nc3ccc(O)cc3)nc3ccccc23)CC1 | inactive |  |
| CCOc1cc(C(=O)N(Cc2ccccc2)c2ccc(C)cc2)ccc1OCC(=O)N1CCOCC1 | inactive |  |
| COc1cc(OC)c(C(=O)NCc2ccc3c(c2)OCO3)cc1OC | inactive |  |
| Cc1cc(C(=O)N/N=C\C(Br)=C\c2ccccc2)c(C)o1 | inactive |  |
